Assay outcomes as filed in PubChem BioAssay.
KCNQ2 enhance – KCNQ2 (rat) channel potentiation. O88943. CHO-K1 KCNQ2, FluxOR thallium flux fluorescence; stronger effect = higher value. B-score at 10 µM. 310,000 compounds, 0.54% hits;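 active = fluorescence ratio B-score at least 3 SD of library B-scores, with initial fluorescence B-score within 3 of them, cut at about 5.3 in these data; same plate scores as AID 2156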;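 note: B-score of peak minus minimum over baseline fluorescence ratio after K+ and Tl+ stimulus; positive B-score means potentiation of KCNQ2 with more thallium influx and brighter signal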
KCNQ2 inh – KCNQ2 (rat) channel inhibition; O88943; CHO-K1 KCNQ2, FluxOR thallium flux, 20 min; stronger effect = lower value; 310,000 compounds, 1.1% hits; B-score at 10 µM; AID 2156;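 active = fluorescence ratio B-score at most minus 3 library SDs, with starting brightness B-score within 2 library SDs, cut at about -5.5 in these data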
The depositor's hits bear a star; i = inactive; x = not tested or not shown. Only some compounds are listed: those with a hit (about 1.6% of all), similar ones and a draw of the others.

SMILES | KCNQ2 enhance | KCNQ2 inh
COc1ccc(-c2nc3cccc(C)n3c2NCc2ccco2)cc1OC | -6 | -6*
CCCCCNC(=O)c1ccc2c(=O)[nH]c3c(C(=O)NCC4CCCO4)sc(=S)n3c2c1 (stereo not given) | -5.7 | -5.7*
Cc1cc(NC(=O)CSc2nnc(CNC(=O)c3ccc(C(C)(C)C)cc3)o2)no1 | -6.4 | -6.4*
COc1ccc([N+](=O)[O-])cc1NC(=O)C1CCCO1 (stereo not given) | 0.19 | i
N#C[C@H]1[C@H](c2ccccc2)[C@](C#N)(C(=O)c2ccccc2)[C@@H]2C=Cc3ccccc3N21 | -8.6 | -8.6*
COc1ccc(OC)c(-c2cc(C(=O)Nc3cccc(Cl)c3)no2)c1 | -7.5 | -7.5*
Cc1ccc(NS(=O)(=O)c2ccccc2Cl)c2c1CC(C)(C)O2 | -6 | -6*
CCN(CC(=O)Nc1cccc(OC)c1)C(=O)c1ccco1 | x | i
O=C(NCC1COc2ccccc2O1)c1ccc(Br)s1 (stereo not given) | -6.2 | -6.2*
CC(C)Oc1ccc(CNC(=O)CCC(=O)N2CC(C)Sc3ccccc32)cc1 (stereo not given) | x | i
Cc1cccc2c(C(=O)O)cc(-c3cccnc3)nc12 | 0.01 | i
Cc1ccc(-n2cc(CNCCc3cscn3)c(-c3ccc(F)cc3)n2)cc1 | -6.8 | -6.8*
CCOC(=O)CSc1nnc(-c2cc(OC)c(OC)c(OC)c2)o1 | 0.1 | i
C=CCn1nnnc1SCC(=O)Nc1cccc(C(F)(F)F)c1 | x | i
Fc1cccc(Cn2ccc(-c3ccc4c(c3)OCO4)n2)c1 | x | i
CCOC(=O)CCc1c(C)nc2c(c(C)nn2C(C)(C)C)c1C | -7.8 | -7.8*
COc1cc(C(=O)N2CCN(C(=O)c3cc(-c4ccccc4)n[nH]3)CC2)cc(OC)c1OC | 0.41 | i
Cc1ccccc1N(C)S(=O)(=O)c1nnc(NC(=O)c2ccco2)s1 | 0.04 | i
COc1ccc(NC(=O)C(OC)c2ccccc2)cc1Cl (stereo not given) | 2.5 | i
Fc1ccc(Br)cc1C1C=C(c2ccc(Br)s2)Nc2ncnn21 (stereo not given) | x | i
CCOc1ccc(-n2cc(-c3ccccc3)c3c(=O)[nH]cnc32)cc1 | 0.58 | i
CCn1c(SCc2ccc(C#N)cc2)nnc1-c1cccc(Cl)c1 | x | i
CCC(C(=O)NCc1ccncc1)c1ccccc1 (stereo not given) | x | i
COc1cc(C(=O)NCC(=O)Nc2ccc(F)c(F)c2)ccc1OCC(=O)N1CCOCC1 | x | i
Cc1cccc(N(C)S(=O)(=O)c2ccc(-c3cnc(C4CC4)o3)cc2)c1 | -9.9 | -9.9*
SMILES | KCNQ2 enhance | KCNQ2 inh
COCCN(C(=O)COC(=O)c1ccccc1Oc1ccccc1)c1c(N)n(Cc2ccccc2)c(=O)[nH]c1=O | x | i
COc1ccc(C(=O)Nc2c(O)ccc3ccccc23)cc1OC | 0.97 | i
Cc1cc(C)cc(NCc2cc3c(cc2[N+](=O)[O-])OCO3)c1 | -6.2 | -6.2*
O=C(C/C=N/OCc1c(Cl)cccc1Cl)c1cnc(-c2ccccc2)s1 | x | i
CCOc1cccc(C(=O)Nc2ccccc2C(=O)N2CCN(C)CC2)c1 | x | i
O=C(c1ccc2ccccc2c1)N1CCCCC1 | 0.86 | i
Cc1nnc(Sc2cc(NCCO)c([N+](=O)[O-])c3nonc23)s1 | -7.5 | -7.5*
Cc1c[nH]c(=O)c([N+](=O)[O-])c1 | 1 | i
O=C(NCc1cccs1)C12CC3CC(CC(C3)C1)C2 | 0.94 | i
O=C(CCCc1ccccc1)Nc1ccnn1C1CCN(Cc2ccccn2)CC1 | 6.4* | i
Cc1ccc(C(C)C)c(OCC(=O)NC(=S)Nc2ccccc2N2CCOCC2)c1 | -6.5 | -6.5*
COC(=O)c1ccc2c(=O)n(CC3CCCO3)c(SCC(=O)Nc3ccc(OC)cc3OC)nc2c1 (stereo not given) | 1.1 | i
N#CC1=C(N)NC(SCC(=O)c2ccc(Cl)cc2)=C(C#N)C12CCCC2 | x | i
CC(C)CC(=O)NC(=S)Nc1cc(C(F)(F)F)ccc1N1CCOCC1 | x | i
COc1cc(OC)c(N(C)S(=O)(=O)c2cccc(C(=O)OCC(=O)c3c[nH]c4ccccc34)c2)cc1Cl | 6.3* | i
COCCSc1nnc(NC(=O)CCS(=O)(=O)c2ccccc2)s1 | x | i
COc1ccc(C2CC(c3cccs3)=Nc3ccccc3S2)cc1 (stereo not given) | -6 | -6*
Cc1cc(NC(=O)Nc2cc(Cl)sc2Cl)no1 | 0.43 | i
COc1cc(C(=O)NC(=S)N(C)Cc2ccccc2)cc(OC)c1OC | x | i
C=C(C)[C@@H]1CC=C(CN2CCN(Cc3ccccc3)CC2)CC1 | 0.8 | i
O=C(NCC(c1ccco1)N1CCc2ccccc2C1)C(=O)Nc1cc(F)ccc1F (stereo not given) | -6.2 | -6.2*
Cc1nn(C(=O)CNC(=O)c2ccccc2)c(C)c1C | 8.9* | i
Cc1cc2c(cc1S(=O)(=O)N1CCN(c3cccc(C)c3C)CC1)OCCN2C | x | i
CCCCNC(=O)CNC(=S)N(Cc1ccccc1F)C1CCCCC1 | -6.8 | -6.8*
Cc1cccc(/C(N)=N/OC(=O)c2cccc3ccccc23)c1 | -5.7 | -5.7*
SMILES | KCNQ2 enhance | KCNQ2 inh
COC(=O)CN1C(=O)Nc2ccc(Cl)cc2C1c1ccccc1 (stereo not given) | 1.8 | i
O=C(Cn1cccc1C(=O)c1ccccc1)NCCCc1ccccc1 | 0.8 | i
Oc1ccccc1-c1n[nH]c(=S)n1Cc1ccccc1 | 3.3 | i
O=C(CN1CCN(C(=O)C2COc3ccccc3O2)CC1)Nc1ccccc1 (stereo not given) | 0.87 | i
O=c1c2ccccc2nc(SCc2nc3ccccc3s2)n1Cc1ccco1 | x | i
O=C1c2ccsc2SCCN1Cc1c(F)cccc1Cl | x | i
COc1ccc(-c2cc(C(=O)N3CCCCC3)c3ccccc3n2)cc1 | x | i
Cc1cc(-c2n[nH]c(=S)n2-c2ccc(F)cc2)nn1C | -6.3 | -6.3*
COc1ccc(C(C#N)=C2C=CC(=NO)C=C2)cc1 | -5.7 | -5.7*
Cc1ccc(C)c(OCC(=O)Nc2ccc(S(=O)(=O)Nc3ncccn3)cc2)c1 | 1.4 | i
Cc1cccc(Nc2nc(N3CCOCC3)nc(N3CCOCC3)n2)c1 | 0.48 | i
CN(CCCS(=O)(=O)[O-])c1ccc(/C=C/c2ccc3ccccc3[n+]2C)cc1 | x | i
COC(=O)c1ccc(OC(=O)C23CCC(C)(C(=O)O2)C3(C)C)cc1 (stereo not given) | x | i
CNc1ccc(Br)cc1C(O)c1ccccc1 (stereo not given) | 0.89 | i
N#CCCN(C(=O)COC(=O)c1ccc2c(=O)n3c(nc2c1)CCC3)c1ccc(F)cc1 | x | i
CC(C)(C)NC(=O)c1cc(-c2ccc3c(c2)OCO3)nc2ccccc12 | -5.6 | -5.6*
O=C(NCc1ccc(F)cc1)C1CCN(S(=O)(=O)c2cccc3nonc23)CC1 | x | i
Cc1cc(-c2nnc(CCC(=O)NCc3ccc(OC(F)(F)F)cc3)o2)no1 | 0.06 | i
Cc1nc(SCC(=O)N2CCN(c3ccccc3)CC2)n[nH]1 | x | i
Cc1ccc(C)c(NS(=O)(=O)c2ccc(-c3cnc(C4CC4)o3)cc2)c1 | -6.8 | -6.8*
